According to PubChem BioAssay AID488857 (Sanford-Burnham Center for Chemical Genomics, 2010):
Hit rate of the full screen: of about 1,400 compounds, about 560 (40%) were called active.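 How the source made its calls: active means mean inhibition over duplicate tests at 10 µM above 50%; inactive means the rest.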 So high a share suggests a set chosen from earlier hits. Some of the results follow.

Assay: ASC/caspase-1 reporter retest in S. cerevisiae at one dose, specificity check for NALP1 project (AID 488857)
Settings: S. cerevisiae ASC/Caspase-1, beta-galactosidase luminescence, 24 h; at 10 µM; active compounds read high

inhibition, inactive:
CCn1c(COc2ccccc2C)nnc1SCC(=O)N1CCN(c2ccccc2)CC1 40.5%
CCN1CCN(c2cc3c(cc2F)c(=O)c(C(=O)O)cn3C2CC2)CC1 36.3%
Cc1cc(C)cc(NS(=O)(=O)c2ccc(NC(=S)Nc3ccccc3)cc2)c1 23.9%
CC(C)(C)c1cc(C(=O)O)n[nH]1 -9.25%
COc1ccc(C2=C/C(=C/c3cccnc3)C(=O)O2)cc1OC 28.8%
CCOC(=O)c1[nH]c2ccc(Br)cc2c1NC(=O)CCN1CCC(C)CC1 40%
O=C(c1ccc(Br)o1)N(c1ccccn1)C1CCCCC1 33.8%
CC1CC(C)CN(S(=O)(=O)c2ccc(C(=O)NCc3ccc4c(c3)OCO4)cc2)C1 (configuration not stated) 31.6%
O=C(O)Cn1nc(-c2ccccc2)oc1=O 20.1%
C1=CC2CC1CC2CN1CCN(Cc2ccccc2)CC1 (configuration not stated) 48.8%
O=C(/C=C/c1cccc([N+](=O)[O-])c1)c1ccco1 36%
CCN(CC)CCN1C(=O)c2ccccc2NC1c1ccc(N(C)C)cc1 (configuration not stated) 31.9%
COC(=O)c1sccc1NC(=O)c1csc(C)c1 49%
O=C(CN1CCN(c2cccc(Cl)c2)CC1)Nc1ccc(S(=O)(=O)N2CCOCC2)cc1 33.4%
NC(=NCCc1ccc(Cl)cc1)NS(=O)(=O)c1ccc(F)cc1 23.1%
Cc1ccc(N/C=C/C(=O)C(C)(C)C)c(O)c1 34.2%
Cc1sc(NC(=O)c2cc3ccccc3oc2=O)c(C(=O)OC(C)C)c1-c1ccccc1 36%
COc1ccccc1NC(=O)Nc1ccc2c(c1)nnn2C 25.1%
CCOc1nc(N2CCOCC2)nc(N2CCOCC2)n1 43.6%
CSc1ccccc1NC(=O)Nc1ccccc1Cl 49.8%
COC(=O)N/N=C/c1ccc(OC(=O)c2ccco2)c(OC)c1 30.8%
O=C(CN1CCCCC1)Nc1cccc(Oc2ccccc2)c1 38.8%
CCN(C(=O)COC(=O)c1cccnc1Nc1cccc(C(F)(F)F)c1)C1CCS(=O)(=O)C1 (configuration not stated) 29.9%
CCCC(CCC)c1nc2ccncc2[nH]1 39.7%
CC(C)c1ccc(NCCC(=O)c2cccs2)cc1 42%
COc1ccc(CCn2c(C(C)C)nc3c(c(=O)c4ccccc4n3C)c2=O)cc1 28%
CCc1ccc(C(=O)NC(CC(C)C)C(=O)O)cc1 (configuration not stated) 46.8%
CCOC(=O)C1C(=O)Oc2ccc3ccccc3c2C1C1CCOC1=O (configuration not stated) 32.4%
CCN(CC)S(=O)(=O)c1ccc2[nH]c(=O)cc(C(=O)Nc3ccc(C)c(S(=O)(=O)N(CC)CC)c3)c2c1 25.1%
O=C(O)C1C2C=CC(C2)C1C(=O)NCc1ccc(Cl)c(Cl)c1 (configuration not stated) 45.9%
CCn1c2ccccc2c2cc(NC(=O)c3ccc(C)c([N+](=O)[O-])c3)ccc21 45.8%
CC(=O)/C=C/n1c(=S)oc2ccccc21 23.2%
Cc1cc(=O)n2ccccc2c1C#N 15.6%
COc1ccc(C(=O)NCc2ccccc2)cc1S(=O)(=O)N1CCCc2ccccc21 39%
COC(=O)C(Cc1ccccc1)NC(=O)COc1ccc(C(C)(C)C)cc1 (configuration not stated) 34.1%
O=S(=O)(Cc1cc(Sc2ccccc2)nc(-c2ccccc2)n1)c1ccccc1 33.7%
O=[N+]([O-])c1ccc(N2CCN(C(=S)Nc3ccccc3)CC2)cc1 35.5%
CC(C)CC(=O)c1c[nH]c(C(=O)NCc2cccs2)c1 38.2%
O=C(/C=C/Sc1ccccc1)c1ccc(Cl)cc1 44.6%
Cc1cc(C=C2C(=O)c3ccccc3C2=O)c(C)n1C 37.7%
CCOc1ccccc1N1CCN(C(=O)CCCc2nc3ccccc3s2)CC1 48.7%
O=C(O)/C=C/C(=O)OC1CC2CCC1C2 (configuration not stated) 23.1%
Cn1nc(-c2ccccc2)c(-c2nc(-c3ccc(Cl)cc3)no2)c1Cl 33.6%
COc1ccc2c(c1)C1=NN(/C(C)=C/C(C)=O)C(c3ccc(F)cc3)C1CC2 (configuration not stated) 45.9%
CCc1cccc2c(C(=O)CSc3nncn3-c3ccc(OC)cc3)c[nH]c12 38.1%
CS(=O)(=O)N1CCC(C(=O)Nc2ccc3c(c2)OCO3)CC1 19.4%

inhibition, active:
COc1ccc2[nH]c3c(C)c4ccncc4c(C)c3c2c1 98.8%
c1ccc(-c2ccc(-c3cn4c(n3)CCC4)cc2)cc1 93.3%
O=C(NN1C(=O)c2cc(Br)ccc2NC1c1cc(Br)cc(Br)c1O)c1ccncc1 (configuration not stated) 76.2%
CN1CCc2cccc3c2[C@@H]1Cc1ccc(O)c(O)c1-3 67%
CC1CCN(CCOc2ccc(OCc3ccccc3)cc2)CC1 59.3%
CC(C)(C)c1nnc(N/N=C/c2cc(Br)ccc2O)n(N)c1=O 86.8%
Cc1ccc(-n2c(Cl)c(Cl)nc(Cl)c2=O)cc1 100%
O=C1C=CC(=O)N1c1ccc(OC(F)F)cc1 71%
CCOc1ccc(OCCCCn2ccnc2)cc1 54.8%
O=C(Cc1cccs1)Nc1nc(-c2ccc(F)cc2F)cs1 74.7%
O=C1CSC(=S)N1c1ccc(O)cc1 98.2%
Cc1sc2ncnc(N/N=C/c3ccccc3O)c2c1C 58.4%
c1ccc2cc(CSCc3nc4ccccc4[nH]3)ccc2c1 71.4%
O=C(NCc1ccco1)c1cnn2c1NC(c1ccc(Br)cc1)CC2C(F)(F)F (configuration not stated) 63.1%
CNc1ccc(/C=C/C(=O)c2ccc3c(c2)OCCO3)cc1[N+](=O)[O-] 66.7%
Cc1cccc(NCc2nc3ccccc3n2C)c1 74%
O=C(Nc1ccc(C#Cc2ccccc2)cc1)C1CC1 73.2%
CN(C)C(C)(C)C#CCC(c1ccccc1)c1ccccc1 55%
Cc1cccc(Oc2nc(CN3CCOCC3)nc3sc4c(c23)CCCC4)c1 75.2%
CC(C)(C)n1nc(-c2ccc(F)cc2)c2c(N)ncnc21 97.5%
CN(C)CCN(C(=O)/C=C/c1cccs1)c1nc2ccc(F)cc2s1 72%
O=C(CSCc1cnn(-c2ccccc2)c1-n1cccc1)NCc1ccc2c(c1)OCO2 57.3%
COc1ccc2c(c1)O/C(=C\c1sccc1C)C2=O 66.5%
O=C(/C=C/c1ccc(F)cc1)NCCc1ccc2c(c1)OCCO2 61.6%
CN1CCc2cccc3c2[C@H]1Cc1ccc(O)c(O)c1-3 50.5%
O=[N+]([O-])c1ccc(NC(=S)NCCc2ccc(F)cc2)cc1 96.3%
